# According to PubChem BioAssay:
# Values joined by “and” are separate entries in the source; they are usually repeats but may differ in a detail not shown here. Equal values may be shown once. Results filed as inconclusive are left out. Active and inactive are the calls of the source.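 Rule for the calls, unless noted: active = z-score of at least 1.8 in each of two replicates, scored against plate mean and spread of sample wells; inactive = the rest.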
# Legend:
# [1] = test system: Aerobactin synthetase IucA (Klebsiella pneumoniae); experiment: IucA aerobactin synthetase inhibitors, biochemical, Tocris library, absorbance (AID 1345561; call rule not given here;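 note: 100% = enzyme without compound and 0% = no enzyme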); details: purified IucA enzyme assay, absorbance (OD) read-out; stronger effect = lower value;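 tested at 8 µM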
# [2] = growth inhibition of DIPG glioma cells, dose response, cell-based, SU-DIPG-XVII, MIPE5.0, CellTiter-Glo, qHTS (AID 1347060; cut-off not given, nearly all actives have AC50 up to about 26 µM;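 for AC50: cells exposed to compound for 48 hours before viability readout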); details: SU-DIPG-XVII viability, CellTiter-Glo ATP luminescence
# [3] = growth inhibition of DIPG glioma cells, dose response, cell-based, SU-DIPG-XIII, MIPE4.0, CellTiter-Glo, qHTS (AID 1347061; cut-off not given, nearly all actives have AC50 up to about 37 µM;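 note: cells exposed to compound for 48 hours before readout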); details: SU-DIPG-XIII viability, CellTiter-Glo ATP luminescence
# [4] = growth inhibition of DIPG glioma cells, dose response, cell-based, JHH-DIPG-1, MIPE4.0, CellTiter-Glo, qHTS (AID 1347062; cut-off not given, nearly all actives have AC50 up to about 27 µM;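 for AC50: cells exposed to compound for two days before readout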); details: JHH-DIPG-1 viability, CellTiter-Glo ATP luminescence
# [5] = SU-DIPG-VI glioma cell viability, MIPE4.0 library, CellTiter-Glo luminescence, qHTS (AID 1347066; cut-off not given, nearly all actives have AC50 up to about 30 µM;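 note: cells exposed to compound for 48 hours before readout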); details: CellTiter-Glo ATP luminescence
# [6] = SU-DIPG-XXV glioma cell viability, MIPE5.0 library, qHTS (AID 1347068; cut-off not given, nearly all actives have IC50 up to about 30 µM;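 for IC50: cells exposed to compound for 48 hours before viability readout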)
# [7] = sensitizers of A549 cells to miR-34 induction, primary screen, imaging, A549 dox-inducible miR-34, nuclei and caspase counts (AID 1347080;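 active = compounds whose cell count with miR-34 switched on is under 0.7 times the count with it off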); details: A549 miR-34 inducible, Hoechst nuclei count, 48 h
# [8] = viability rescue of complex I mutant cybrids, primary screen, cell-based, galactose medium, ATP luminescence (AID 1645843); details: complex I mutant cybrid cells, 72 h, stronger effect = higher value;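 note: positive z means more ATP and so rescue of galactose-driven cybrid death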
# [9] = growth inhibition of DIPG glioma cells, dose response, cell-based, SU-DIPG-XIII, MIPE5.0, CellTiter-Glo, qHTS (AID 1347064; cut-off not given, nearly all actives have AC50 up to about 23 µM;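 for AC50: cells exposed to compound for 48 hours before the viability read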); details: SU-DIPG-XIII viability, CellTiter-Glo ATP luminescence
# [10] = liver-stage malaria parasite growth inhibition, primary screen, cell-based, HepG2, luciferase luminescence, HepG2 viability (AID 624349; in the data active = parasite load remaining mostly below about 12%, no sharp cut-off; inactive = mostly above about 10%;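 note: 100% = mean of DMSO negative control wells on the same plate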); details: P. berghei liver stage in HepG2, luciferase luminescence, concentration not given here; parasite load remaining: stronger effect = lower value; viability: measured here: HepG2 viability without parasites
# [11] = JHH-DIPG-1 glioma cell viability, MIPE5.0 library, CellTiter-Glo luminescence, qHTS (AID 1347067; cut-off not given, nearly all actives have AC50 up to about 26 µM;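 note: cells exposed to compound for 48 hours before readout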); details: JHH-DIPG-1 glioma viability, CellTiter-Glo ATP luminescence
# [12] = survival rescue of mitochondrial mutant cells in low glucose, primary screen, MELAS cybrids, Rieske KO mouse fibroblasts, CellTiter-Glo (AID 1508586;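 active = mean z-score across replicates of 1.96 or higher in either the MELAS or the Rieske mutant cell line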;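 note: z relative to plate mean and SD of compound and empty wells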)
# [13] = LFS_MB_P medulloblastoma growth inhibition, cell-based, chromothripsis tumors, cisplatin or BGB combos (AID 1671449; in the data active = inhibition above about 80%;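 note: cells exposed for 96 hours; 0% = vehicle DMSO and 100% = killing by high DMSO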); details: LFS_MB_P medulloblastoma cells
# [14] = HDN33 neuroblastoma growth inhibition, cell-based, chromothripsis tumors, cisplatin or BGB combos (AID 1671450; in the data active = inhibition above about 80%;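 note: cells exposed to compound for four days; 0% = vehicle DMSO and 100% = cell killing by high DMSO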); details: HDN33 neuroblastoma cells, stronger effect = higher value
# [15] = ICB984 medulloblastoma cell growth inhibition, synergistic combos for chromothripsis tumors, cisplatin or BGB combos (AID 1671451; call rule not given here;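 note: cells exposed for 96 hours before readout; 0% = vehicle DMSO and 100% = killing by high DMSO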); details: ICB984 medulloblastoma cells, drug combinations, stronger effect = higher value
# [16] = HTB85 osteosarcoma cell growth inhibition, synergistic combos for chromothripsis tumors, BGB or cisplatin IC20 combos (AID 1671453; in the data active = inhibition above about 80%;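 note: cells exposed for 96 hours before readout; 0% = vehicle DMSO and 100% = high DMSO killing control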); details: HTB85 osteosarcoma cells, drug combinations, stronger effect = higher value
# [17] = stronger effect = lower value, cell number ratio, induced over uninduced
# [18] = measured here: relative caspase fold change +Dox/-Dox
# [19] = measured here: total cells with miR-34 induction, stronger effect = lower value
# [20] = measured here: total cells without miR-34 induction
# [21] = MELAS cybrid survival, CellTiter-Glo 48 h, stronger effect = higher value
# [22] = Rieske KO mouse fibroblast survival, CellTiter-Glo 72 h
smiles,measurement,setting,value
CCOC(=O)C1=C(N)Oc2ccc(Br)cc2C1C(C#N)C(=O)OCC (centres undefined),remaining activity,[1],92.3% (inactive)
same,AC50,[2],26.3 µM (active)
same,outcome,[3],inactive
same,AC50,[4],23.5 µM (active)
same,AC50,[5],20.9 µM (active)
same,outcome,[6],inactive
same,fold change,[7]; [17],1.02 (inactive)
same,fold change,[7]; [18],1.4
same,cell count,[7]; [19],6950
same,cell count,[7]; [20],6840
same,z-score,[8],-0.87 (inactive)
N[C@H](CSC(c1ccccc1)(c1ccccc1)c1ccccc1)C(=O)O,remaining activity,[1],104% (inactive)
same,outcome,[2],inactive
same,outcome,[3],inactive
same,outcome,[4],inactive
same,outcome,[9],inactive
same,outcome,[5],inactive
same,outcome,[6],inactive
same,fold change,[7]; [17],0.901 (inactive)
same,fold change,[7]; [18],1.4
same,cell count,[7]; [19],7800
same,cell count,[7]; [20],8660
same,z-score,[8],0.555 (inactive)
O=Nc1c(-c2c(O)[nH]c3cc(Br)ccc23)[nH]c2ccccc12,parasite load remaining,[10],17.4% (inactive)
same,viability,[10],92.7%
same,remaining activity,[1],107% (inactive)
same,AC50,[2],8.33 µM (active)
same,outcome,[3],inactive
same,AC50,[4],20.9 µM (active)
same,AC50,[9],14.8 µM (active)
same,AC50,[5],20.9 µM (active)
same,AC50,[11],14.8 µM (active)
same,IC50,[6],10.5 µM (active)
same,z-score,[12]; [21],-0.015 (inactive)
same,z-score,[12]; [22],1.62
same,z-score,[8],-1.29 (inactive) and -0.705 (inactive)
CC[C@H](NC(C)C)[C@H](O)c1ccc(O)c2[nH]c(=O)ccc12,parasite load remaining,[10],42.5% (inactive)
same,viability,[10],102%
same,remaining activity,[1],95.2% (inactive)
same,outcome,[2],inactive
same,outcome,[3],inactive
same,outcome,[4],inactive
same,outcome,[5],inactive
same,outcome,[11],inactive
same,fold change,[7]; [17],0.929 (inactive) and 0.941 (inactive)
same,fold change,[7]; [18],0.691 and 1.28
same,cell count,[7]; [19],8730 and 10200
same,cell count,[7]; [20],9400 and 10800
same,z-score,[12]; [21],-0.163 (inactive)
same,z-score,[12]; [22],-0.0411
same,z-score,[8],0.095 (inactive) and 0.72 (inactive)
Fc1ccc(Cl)cc1-c1nc(Nc2ccncc2)c2nccnc2n1,remaining activity,[1],110% (inactive)
same,AC50,[2],23.5 µM (active)
same,outcome,[3],inactive
same,outcome,[4],inactive
same,outcome,[5],inactive
same,outcome,[6],inactive
same,fold change,[7]; [17],0.904 (inactive)
same,fold change,[7]; [18],1.34
same,cell count,[7]; [19],8670
same,cell count,[7]; [20],9590
same,z-score,[8],1.11 (inactive)
COc1nccc(-c2c(-c3ccc(F)cc3)ncn2C2CCC(O)CC2)n1 (centres undefined),parasite load remaining,[10],41% (inactive)
same,viability,[10],82.3%
same,remaining activity,[1],92.5% (inactive)
same,outcome,[2],inactive
same,outcome,[3],inactive
same,outcome,[4],inactive
same,outcome,[5],inactive
same,outcome,[11],inactive
same,outcome,[6],inactive
same,fold change,[7]; [17],0.979 (inactive)
same,fold change,[7]; [18],0.79
same,cell count,[7]; [19],6910
same,cell count,[7]; [20],7050
same,z-score,[8],0.59 (inactive)
O=c1ncccn1[C@@H]1O[C@H](CO)[C@@H](O)[C@H]1O,inhibition,"[13]; at 0.5 µM, stronger effect = higher value",94.5% (active)
same,inhibition,"[13]; measured here: combination with BGB IC20, at 0.005 µM",-19.6%
same,inhibition,"[13]; measured here: combination with BGB IC40, at 0.005 µM",-15.6%
same,inhibition,"[13]; measured here: combination with BGB IC40, at 0.05 µM",-21.7%
same,inhibition,"[13]; measured here: combination with cisplatin, at 0.5 µM, stronger effect = higher value",116%
same,inhibition,"[13]; measured here: combination with cisplatin, at 5 µM, stronger effect = higher value",-26.6%
same,inhibition,"[14]; BGB combo, at 5 µM",-58.6%
same,inhibition,[14]; at 0.5 µM,-38.5% (inactive)
same,inhibition,"[14]; cisplatin combo, at 5 µM",-44.1%
same,inhibition,"[14]; measured here: with BGB IC20 combination, at 0.5 µM",-41.3%
same,inhibition,"[14]; measured here: with cisplatin IC20 combination, at 0.5 µM",-33.1%
same,inhibition,"[14]; single agent, at 5 µM",-32.1%
same,inhibition,"[15]; BGB IC20 combo, at 0.005 µM",4.35%
same,inhibition,"[15]; BGB IC40 combo, at 0.005 µM",-50.2%
same,inhibition,"[15]; BGB IC40 combo, at 0.05 µM",-18%
same,inhibition,[15]; at 0.5 µM,-16.8% (inactive)
same,inhibition,"[15]; cisplatin combo, at 0.05 µM",-22.2%
same,inhibition,"[15]; cisplatin combo, at 0.5 µM",-22.8%
same,inhibition,"[15]; cisplatin combo, at 5 µM",-30.8%
same,inhibition,"[15]; measured here: 5 uM single agent, at 5 µM",-3.85%
same,inhibition,[16]; at 0.5 µM,-26.7% (inactive)
same,inhibition,"[16]; measured here: with BGB IC20, at 0.5 µM",-35%
same,inhibition,"[16]; measured here: with BGB IC20, at 5 µM",-20.6%
same,inhibition,"[16]; measured here: with cisplatin IC20, at 0.5 µM",-23.7%
same,inhibition,"[16]; measured here: with cisplatin IC20, at 5 µM",-31.4%
same,inhibition,"[16]; single agent, at 5 µM",-19.2%
COc1ccc(Br)cc1S(=O)(=O)NC(=O)/C=C/c1ccccc1Cc1ccc2ccccc2c1,remaining activity,[1],102% (inactive)
same,fold change,[7]; [17],1.05 (inactive) and 0.853 (inactive)
same,fold change,[7]; [18],1.89 and 2.15
same,cell count,[7]; [19],9590 and 8680
same,cell count,[7]; [20],9110 and 10200
same,z-score,[8],0.395 (inactive) and 0.085 (inactive)
O=C1CCc2c(ccc3ccccc23)O1,remaining activity,[1],100% (inactive)
same,fold change,[7]; [17],0.939 (inactive) and 0.91 (inactive)
same,fold change,[7]; [18],0.854 and 0.797
same,cell count,[7]; [19],5380 and 8760
same,cell count,[7]; [20],5730 and 9620
same,z-score,[8],-0.32 (inactive)
